This passage reports inhibition results from PubChem BioAssay AID652154 (Broad Institute, 2013).

Hit rate of the full screen: of about 360,000 compounds, about 4,200 (1.2%) were called active. This is one part of a sample in which actives are shown more often than they occur. Unmarked numbers belong to inactive results.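 Rule for the calls: active = mean replicate inhibition at least 60% with every replicate also reaching 60%; inconclusive = only one of the two criteria is met; inactive = mean below 60% and not all replicates reaching 60%.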

The nature of the assay: inhibitors of PAX8-driven TPO luciferase reporter, primary screen, RMG-I cells, single concentration (AID 652154).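 Note: luciferase light reporting Pax8 driven TPO promoter activity; plate controls were median of neutral control wells for no effect and mitoxantrone controls for full effect.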 As to conditions: SteadyGlo, 24 h, at 12.6 µM, hits give high values. For orientation: Reporter assays use an easily measured gene product as a stand-in for the process of interest.
By inhibition is commonly meant the change of the read-out against control, counted positive when it falls. For `O=C(C[C@@H]1CC[C@@H]2[C@H](COC[C@@H](O)CN2Cc2ccc(F)cc2)O1)NCc1ccncn1`, the inhibition is -11.3%. As to `COc1ccccc1C#Cc1ccc2c(c1)O[C@H](CN(C)Cc1cccnc1)[C@@H](C)CN([C@H](C)CO)S2(=O)=O`, the inhibition is 70% (active).

For the compound `C[C@H](CO)N1C[C@H](C)[C@@H](CN(C)S(=O)(=O)c2cccc(F)c2)OCc2ccccc2-c2c(n(C)c3ccccc23)C1=O`, the inhibition is 83.4% (active). For `C[C@H](CO)N1C[C@H](C)[C@H](CN(C)C(=O)CCN(C)C)OCc2ccccc2-c2c(n(C)c3ccccc23)C1=O`, the inhibition is -16%. As for `COc1ccc(CN(C)C[C@H]2Oc3c(NS(=O)(=O)c4ccc(Cl)cc4)cccc3C(=O)N([C@H](C)CO)C[C@H]2C)cc1`, the inhibition is 5.03%. `COc1ccc(-c2cc(C(=O)N(C)Cc3ccc(OC)c(OC)c3OC)c3ccccc3n2)cc1OC`: the inhibition was 27.1%. As for `CN(C(=O)CCN1C(=O)/C(=C/c2ccccc2F)SC1=S)C1CCS(=O)(=O)C1` (stereo not given), the figure is 74.1% (active). As for `Cc1cccc(-c2nc3ccc(C(=O)NCCN4CCN(C)CC4)cc3nc2-c2cccc(C)c2)c1`, the figure is 50.9%; as for `O=C(C[C@H]1C[C@@H]2c3cc(NC(=O)c4cccnc4)ccc3O[C@@H]2[C@@H](CO)O1)NCc1ccccc1F`, -5.11%.

With `CN(C)C(=O)c1cccc(-c2ccc([C@H]3[C@H](CO)N4C(=O)CN(C(=O)C5CCCCC5)C[C@@H]34)cc2)c1`, the inhibition is -1.57%. To `Cc1ccc(S(=O)(=O)Nc2ccc3c(c2)C(=O)N([C@H](C)CO)C[C@@H](C)[C@H](CN(C)C(=O)Nc2ccc(C(F)(F)F)cc2)OCCCC[C@H](C)O3)cc1` belongs 54.1%; to `COCC(=O)Nc1ccc2c(c1)OC[C@H](C)N(C(=O)COC)C[C@@H](C)[C@H](OC)CN(C)C2=O`, -25.8%; to `CCCNC(=O)N1[C@H](CNC(C)=O)[C@@H](c2ccc(C3=CCCC3)cc2)[C@@H]1CO`, -5.47%. As for `C[C@@H]1CCCCO[C@@H](CN(C)Cc2ccc3c(c2)OCO3)[C@@H](C)CN([C@@H](C)CO)C(=O)c2cc(NC(=O)Nc3ccccc3)ccc2O1`, the figure is -0.474%; as for `Cc1ccc(C(=O)C(=S)N2CCOCC2)cc1`, 67.2% (active); as for `O=C(Nc1ccccc1)Nc1ccc2c(c1)[C@@H]1C[C@@H](CC(=O)N3CCCCC3)O[C@H](CO)[C@@H]1O2`, -0.47%. To `C=C1C(=O)[C@]23C[C@H]1CCC2[C@@]1(C)C(C[C@@H]3O)[C@](C)(C(=O)O)CC[C@@H]1O` (stereo not given in full) belongs 71.9% (active). As to `O=C(Cc1ccccn1)N1[C@@H]2CNc3ccccc3[C@@H]2[C@@H]1CO`, the inhibition is -15.2%.

As for `O=C(c1cccc(F)c1)N1CCCCN2[C@@H](CO)[C@H](c3ccc(-c4cncnc4)cc3)[C@@H]2C1`, the inhibition was 2.95%. Take `O=C(O)c1cc(S(=O)(=O)N(Cc2ccccc2)c2cccc(C(F)(F)F)c2)ccc1Cl`: the inhibition was -20%. As for `COc1ccc2[nH]c(C(=O)N/N=C/c3cc(OC)c(OC)c(OC)c3)cc2c1`, the figure is 85.3% (active). Consider `Cc1[nH]c2ccccc2c1C(=O)COC(=O)c1c(-c2ccccc2)noc1C`, for which the inhibition was 20.4%.

Regarding `CC(=O)N1[C@H](CNC(=O)CN(C)C)[C@H](c2ccc(C3=CCCC3)cc2)[C@@H]1CO`, the inhibition was 10.8%.

Regarding `COc1ccccc1CNC(=O)C[C@H]1CC[C@@H](NC(=O)CN(C)C)[C@@H](CO)O1`, the inhibition was -11.2%. To `CCC(=O)Nc1ccc2c(c1)OC[C@H](C)N(C(=O)Cc1cccnc1)C[C@@H](C)[C@@H](OC)CN(C)C2=O` belongs 19.9%. As for `Cc1cccc(CS(=O)(=O)c2ncc(Cl)c(C(=O)Nc3ccc(F)cc3)n2)c1`, the figure is 96.3% (active). To `C[C@H](CO)N1C[C@H](C)[C@@H](CN(C)S(=O)(=O)c2cn(C)cn2)Oc2ccc(NS(=O)(=O)c3cn(C)cn3)cc2C1=O` belongs -10.4%; to `CO[C@H]1CN(C)C(=O)c2ccc(NS(=O)(=O)c3cn(C)cn3)cc2OC[C@@H](C)N(CC2CC2)C[C@H]1C`, -11.1%. As for `C[C@@H]1CCCCO[C@H](CN(C)C(=O)Nc2ccccc2)[C@H](C)CN([C@H](C)CO)C(=O)c2cc(NC(=O)Nc3ccccc3)ccc2O1`, the inhibition is 10.5%. As for `CCCCn1c(O)c(N=NC(=O)Cn2c(C(F)(F)F)nc3ccccc32)c2ccccc21`, the figure is 125% (active); as for `CC(=O)NC[C@H]1[C@H](c2ccc(C3=CCCCC3)cc2)[C@@H](CO)N1C(=O)NC(C)C`, -0.865%. To `Cn1c(=O)n(C)c2cc(C(=O)Nc3ccc(Br)cc3)ccc21` belongs -6.12%; to `Cc1ccc(S(=O)(=O)Nc2ccc3c(c2)C(=O)N([C@@H](C)CO)C[C@@H](C)[C@H](CN(C)Cc2ccc(Cl)c(Cl)c2)OCCCC[C@@H](C)O3)cc1`, 75.8% (active); to `CCCN1[C@H](C(=O)N2CCCCC2)[C@@H](CO)[C@@H]2Cn3c(ccc(-c4ccccc4F)c3=O)[C@@H]21`, -10.5%. As for `CN(C)CC(=O)Nc1ccc2c(c1)[C@H]1C[C@@H](CC(=O)NCc3ccccn3)O[C@@H](CO)[C@H]1O2`, the figure is -17.3%; as for `CCCC#Cc1ccc2c(c1)O[C@@H](CN(C)C(=O)CC)[C@H](C)CN([C@H](C)CO)S2(=O)=O`, -8.15%; as for `OC[C@@H]1CN(Cc2cccs2)C[C@H](n2cnc3c(NC4CCCC4)ncnc32)O1`, -6.69%. As for `O=C([C@H]1[C@H](CO)[C@H]2Cn3c(ccc(C4=CCCC4)c3=O)[C@@H]1N2C(=O)c1ccncc1)N1CCCCC1`, the inhibition is 0.28%.

For the compound `COCC(=O)Nc1ccc2c(c1)OC[C@@H](C)N(C(=O)CC1CC1)C[C@@H](C)[C@@H](OC)CN(C)C2=O`, the inhibition was -0.715%.

Turning to `C[C@H]1CN([C@@H](C)CO)S(=O)(=O)c2ccc(C3=CCCC3)cc2O[C@H]1CN(C)C(=O)Cc1ccncc1`, the inhibition is 1.78%. As to `CC(C)NC(=O)N1C[C@H]2[C@@H](c3ccccc31)[C@H](CO)N2C(=O)c1ccccc1F`, the inhibition was -9.19%. To `C/C=C/c1cnc2c(c1)C(=O)N([C@@H](C)CO)C[C@@H](C)[C@@H](CN(C)C(=O)C1CCOCC1)O2` belongs -0.814%. Turning to `Cc1ccc(S(=O)(=O)Nc2ccc3c(c2)CC(=O)N([C@@H](C)CO)C[C@H](C)[C@H](CN(C)Cc2ccccc2)O3)cc1`, the inhibition is -12.9%. As for `N#Cc1c(NC(=O)C2CCCO2)sc2c1CCCCC2` (stereo not given), the figure is -175%; as for `CCOC(=O)C1CCN(S(=O)(=O)c2ccc3c(c2)N(C(C)=O)CCO3)CC1`, 8.01%; as for `COc1ccccc1CCn1cnc(-c2ccccc2)c1C(C)C`, 14.5%. As for `CN(c1cccc(NC(=O)c2ccc(CN3CCc4ccccc4C3)cc2)c1)S(C)(=O)=O`, the figure is 72.6% (active); as for `COCC#Cc1ccc([C@@H]2[C@@H](CO)N3C(=O)CN(C(=O)C4CCOCC4)C[C@@H]23)cc1`, -23.4%. For the compound `Cc1cccc(-n2ncc(Cl)c(Cl)c2=O)c1`, the inhibition was 99.9% (active). In the case of `C[C@@H]1CN([C@H](C)CO)C(=O)c2cccc(NC(=O)c3nc4ccccc4s3)c2O[C@@H]1CN(C)C`, the inhibition was -13.2%.

With `C[C@H](CO)N1C[C@H](C)[C@@H](CN(C)CC2CCCCC2)Oc2ccc(NC(=O)Cn3cnnn3)cc2CC1=O`, the inhibition was -19.1%. As for `O=C(COC(=O)/C=C/c1cccc(Cl)c1)NCc1cccs1`, the figure is 6.69%; as for `CN(C)C(=O)c1ccc(-c2ccc([C@H]3[C@H](CO)N4C(=O)CN(C(=O)C5CCCC5)C[C@@H]34)cc2)cc1`, -16.1%; as for `C[C@@H]1CCCCO[C@@H](CN(C)Cc2ccncc2)[C@H](C)CN([C@H](C)CO)C(=O)c2cc(NC(=O)NC3CCCCC3)ccc2O1`, 8.64%. For the compound `Cc1noc(C)c1S(=O)(=O)N(C)C[C@@H]1OCCCC[C@@H](C)Oc2ccc(NC(=O)Nc3ccccc3)cc2C(=O)N([C@H](C)CO)C[C@@H]1C`, the inhibition was 4.8%. To `C[C@@H]1CN([C@H](C)CO)C(=O)c2cc(N(C)C)ccc2O[C@@H](C)CCCCO[C@@H]1CN(C)C(=O)CCCN(C)C` belongs -0.0835%; to `CCC(=O)Nc1ccc2c(c1)nc(CCN1CCN(c3ccccn3)CC1)n2C`, -3.44%. To `O=C(COc1ccc(-n2cnnn2)cc1)Nc1ccccc1Cl` belongs -3.21%; to `COc1ccc(CN2C(=O)C(CC(=O)NCCCCc3ccccc3)CC(C(=O)N3CCOCC3)=C2C)cc1` (stereo not given), 91.4% (active). As to `CC(=O)Nc1ccc2c(c1)C(=O)N(C)[C@@H]1CC[C@@H](CC(=O)NCC3CCCCC3)O[C@@H]1CO2`, the inhibition was -4.32%. On to `CC=Cc1ccc2n(c1=O)C[C@@H]1[C@@H](CO)[C@H](C(=O)NCC(F)(F)F)N(CCc3ccccc3)[C@H]21` (mixture of isomers), for which the inhibition is 5.7%.

With `CC1(C)CC(N2CCN(C(c3ccccc3)c3ccccc3)CC2)=CC(=[N+]2CCCCC2)C1`, the inhibition was 94.1% (active).

Consider `O=C(N/N=C/c1ccccc1O)/C(=C/c1ccccc1)CCO`, for which the inhibition is 8.09%. `Cc1nn(CC(=O)Nc2ccc(N(C)C)cc2)c(C)c1[N+](=O)[O-]`: the inhibition was 13.9%. As for `Cc1ccc(-c2ccc3c(c2)O[C@H](CN(C)C(=O)CC2CC2)[C@@H](C)CN([C@H](C)CO)S3(=O)=O)cc1`, the figure is 11.8%; as for `C[C@H]1CN([C@@H](C)CO)S(=O)(=O)c2ccc(C#Cc3ccccc3F)cc2O[C@@H]1CN(C)C(=O)c1ccc2c(c1)OCO2`, 72.5% (active). On to `O=C(C[C@@H]1CC[C@H]2[C@@H](COC[C@@H](O)CN2C(=O)c2ccc3c(c2)OCO3)O1)NC1CCCC1`, for which the inhibition was -8.12%. As for `C[C@@H]1CCCCO[C@H](CN(C)S(=O)(=O)c2ccc(F)cc2)[C@H](C)CN([C@@H](C)CO)C(=O)c2cc(NS(=O)(=O)c3ccccc3)ccc2O1`, the figure is 3.05%; as for `Oc1c(Cl)cc(Cl)c(Cl)c1Cc1c(O)c(Cl)cc(Cl)c1Cl`, 107% (active). As for `COc1ccc(C(=O)Nc2cccc(S(C)(=O)=O)c2)cc1`, the inhibition is -14.4%.
